Tg IFNy HTS – inhibitors of Toxoplasma gondii growth with IFN-gamma | Toxoplasma gondii growth in IFN-gamma-treated host cells; active compounds read low | activity change, negative = inhibition, % (test concentration not listed) | 69,000 compounds, 3.8% hits; in the data active means activity change below about -70%, passing the limit was not always enough;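 further: host cells are HeLa cells infected with Toxoplasma gondii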
Large screens that a line does not name were inactive; ! = not confirmed by another sample. Many of the other results were omitted from the sample, so hits are more common in it than they were.

CC1(C)CC(c2nccn2Cc2cnn(Cc3ccccc3)c2)CCO1 (stereo not given)	none
COc1cc(OC)cc(C(=O)NCCc2csc(-c3cccc(F)c3)n2)c1	none
O=C(NCC1CCN(c2cc(-c3ccncc3)[nH]n2)CC1)c1cc2ccccc2[nH]1	Tg IFNy HTS -79
Cc1ncc(-c2ccncc2)c(-c2ccc(CNC(=O)C3CCOC3)cc2)n1 (stereo not given)	none
COCCC(=O)N1CCC(c2nc(C(=O)N3CCSCC3)c(C)o2)CC1	none
Cc1cc(C(=O)N2CCC3(C2)C(=O)N(C)CCN3CC#N)n[nH]1 (stereo not given)	none
CCCc1nncn1-c1cccc(C(F)(F)F)c1	none
O=C(c1ccn[nH]1)N1CCC(c2cc3nc(-c4cccs4)cc(C(F)(F)F)n3n2)C1 (stereo not given)	none
CCOC(=O)C1CCCN(C(=O)c2ccc(-c3nc(CN4CCc5ccccc54)c(C)o3)cc2)C1 (stereo not given)	none
Cc1ccccc1C(=O)Nc1ccc(-c2nc(Cn3nc(C)c(C)c3C)c(C)o2)cc1	Tg IFNy HTS -97
N#Cc1c(=O)[nH]c(O)c2c(=N)oc3ccc(Cl)cc3c12	none
CC(=O)Nc1ccc(NC(=O)C(=O)NCCc2csc(-c3ccc(F)cc3)n2)cc1	none
CCN(CC)C1CCN(Cc2nc(-c3ccc(C(F)(F)F)cc3)no2)C1 (stereo not given)	none
O=C(Nc1ncc(Cc2cccc3ccccc23)s1)c1ccc(Cl)cc1	Tg IFNy HTS -101
CCN(CC)C(=O)c1cc(=O)n(CC(=O)Nc2c(C)cc(C)cc2C)c2ccccc12	none
CCOc1nc2c(c(C)nn2-c2cccc(C)c2)c(C)c1CCC(=O)NCCc1c[nH]c2ccccc12	Tg IFNy HTS -79
CC(C)CC(NC(=O)OCC1c2ccccc2-c2ccccc21)C(=O)O (stereo not given)	none
CCOc1ccc(CNC(=O)c2ccc(-c3nc(CN4CCc5ccccc54)c(C)o3)cc2)cc1	none
NC(=O)C1CN(c2nc(C3CCCC3)nc3c2CNC3)CCO1 (stereo not given)	none
C=CCN1CCc2cc(CN(Cc3ccncc3)Cc3ccc(OC)cc3)ccc21	none
CS(=O)(=O)NCc1cnc2n1CCN(C(=O)CC1CC1)CC2	none
Cn1c(-c2ccc(Cl)cc2)cs/c1=N\C(=S)NCCc1ccccc1	none
Cc1oc(-c2ccc(C(=O)N3CCCCCC3)cc2)nc1CN1CCc2ccccc21	Tg IFNy HTS -101
O=C(CS(=O)(=O)c1ccccc1)c1ccc(Cl)cc1	none
CC(C)c1ccc(S(=O)(=O)N2CCC3(CC2)NCCN=C3NCc2ccccc2)cc1	none
CC1CCCN(C(=O)CCNc2c(-c3cccc(F)c3)nc3cnccn23)C1 (stereo not given)	none
S=C(N/N=C1\CCCc2c1[nH]c1ccc(Br)cc21)Nc1ccccc1	Tg IFNy HTS -82
Cn1cc2c3c(cccc31)CN(C(=O)c1cccnc1Cl)CC2	none
CCCCc1oc2ccccc2c1C(=O)c1cc(I)c(OCCN(CC)CC)c(I)c1	Tg IFNy HTS -81.1
CCS(=O)(=O)N1CCC2(CC1)OC(=O)C(C)=C2C(=O)NCCN(CC(C)C)CC(C)C	none
CCOC(=O)c1ccc(Nc2nc3nonc3nc2NCc2ccco2)cc1	Tg IFNy HTS -102
CCc1ccc(CNC(=O)Cn2ncc3c(N4CCCCCC4)ncnc32)cc1	Tg IFNy HTS -92
Cc1cccc(Nc2nc(C(=O)NCCc3cccs3)nc3ccccc23)c1	none
O=C(Cn1ncc2c(N3CCCC3)ncnc21)Nc1ccc(F)c(Cl)c1	none
COCCC(=O)N1CCc2nc(N3CCOCC3)nc(NC(C)C)c2C1	none
C=CCn1c(=O)c(-c2nc(-c3ccc(SC)cc3)no2)c(O)c2ccccc21	none
COC(=O)c1c(NCCc2ccccc2)c2cc(F)ccc2[nH]c1=O	none
COC(=O)Nc1nc2ccc(C(=O)c3ccc(F)cc3)cc2[nH]1	none
Cc1ccc(-c2nnc(-c3nc(NCCc4ccco4)c4ccccc4n3)o2)cc1	none
Cc1nc(-c2ccc(F)cc2)sc1CCNC(=O)c1cccc(C(F)(F)F)c1	Tg IFNy HTS -74
Cc1nc(-c2ccc(Cl)cc2)sc1CCNC(=O)c1cccc(C(F)(F)F)c1	none
O=C(O)CCCN1CCC(O[C@@H](c2ccc(Cl)cc2)c2ccccn2)CC1	none
Cc1ccc(CN(C)C(=O)c2cc(CC(C)C)[nH]c(=O)n2)o1	none
COc1ccc(-n2nnc(C(C)=O)c2NCc2ccco2)cc1	none
CCCc1ccc(C(=O)N2CCC3(CC2)COCCN(Cc2ccncc2)C3)cc1	none
C=CCN(Cc1ccccc1OC)C(=O)C1Cc2ccccc2C1	none
COc1ccc(Oc2ccc(NC(=O)C3C4CC5OC(=O)C3C5C4)cc2)cc1 (stereo not given)	none
O=C(Cn1ncc2c(N3CCOCC3)ncnc21)NCc1cccc(Cl)c1	none
O=C(c1cccs1)N1CCC2(CCC(=O)N2Cc2ccccc2)CC1	none
CCOc1cccc(C2c3[nH]c4ccccc4c3CCN2C(=O)c2ccc(Br)cc2)c1 (stereo not given)	Tg IFNy HTS -98

High-throughput results deposited in PubChem by Broad Institute.
